Source: PubChem BioAssay (Tox21)
Inconclusive results are not listed. Calls of active or inactive are those of the source. Unless noted, calls follow the shape of the dose curve; as a rule, active = well fitted curve in the direction sought with a large enough effect in the repeat runs; inconclusive = weak or mixed curves; inactive = no such curve, though single readings can be large; an effect the other way counts as inactive or inconclusive.

Columns and labels:
[1] = qHTS assay for small molecules that induce genotoxicity in human embryonic kidney cells expressing luciferase-tagged ATAD5 (AID 651632); also: nearly all actives have a fitted effect of over 15% in size
Procedure, shortened: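 Test compounds were delivered by pin tool onto HEK293T reporter cells (2,000/well) expressing ATAD5 fused to luciferase. After 16 hr at 37C, 5% CO2, Amplite was added for 30 min at room temperature and luminescence was measured.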

[2] = qHTS assay for small molecule agonists of the p53 signaling pathway - cell viability (AID 651633; calls by dose curve;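 also: p53RE-bla HCT reporter cells with a stable beta-lactamase p53 reporter; series mostly up to about 83 µM; nearly all actives have a fitted effect of over 30% in size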)
Procedure, shortened: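 p53RE-bla cells, seeded at 4,000 per well and rested 5 h at 37 C/5% CO2, received compounds in DMSO for 16 h at 37 C. CellTiter-Glo was then added, and luminescence was read after 30 min at room temperature to gauge cytotoxicity.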

[3] = qHTS assay for small molecules that induce genotoxicity in human embryonic kidney cells expressing luciferase-tagged ATAD5 - cell viability (AID 651634; calls by dose curve; also: nearly all actives have a fitted effect of over 25% in size)
Procedure, shortened: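 Quantitative high-throughput format. HEK293T cells expressing ATAD5 fused to luciferase were plated at 2,000 cells/well and treated 15.5 hr with compound versus DMSO. Viability was determined by fluorescent live-cell protease substrate, 30 min at 37C.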

[4] = qHTS assay for small molecule disruptors of the mitochondrial membrane potential - cell viability (AID 720634; calls by dose curve;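 also: human HepG2 liver cancer cells; series mostly up to about 83 µM; nearly all actives have a fitted effect of over 20% in size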)
Procedure, shortened: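 Same-well counter-screen: following the MMP dye addition, CellTiter-Glo was added to 1 hr compound-treated HepG2 cells and luminescence read after 30 min at room temperature.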

[5] = qHTS assay for small molecule disruptors of the mitochondrial membrane potential (AID 720635)
Procedure, shortened: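 HepG2 cells (2,000/well) attached overnight at 37C, then took compound for 1 hr at 37C, 5% CO2. Mito-MPS dye was added for 30 min; fluorescence was read at 490/535 nm (monomers) and 540/590 nm (aggregates).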

[6] = qHTS assay to test for compound auto fluorescence at 535 nm (green) in HepG2 cells (AID 720675)
[7] = qHTS assay to test for compound auto fluorescence at 460 nm (blue) in HEK293 cells (AID 720678)
Procedure, shortened: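 Blue-channel (Ex/Em 405/460 nm) intensity measured in HEK293 cultures after overnight compound exposure at 37C; signal expressed relative to triamterene. Cells plated 2,000 per well in 10% dialyzed FBS medium and allowed 4-5 hr to attach.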

[8] = qHTS assay to test for compound auto fluorescence at 590 nm (red) in HEK293 cells (AID 720679)
Procedure, shortened: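 Red-channel autofluorescence (Ex/Em 540/590 nm; Rose Bengal sodium reference) was measured after overnight 37C, 5% CO2 exposure of attached HEK293 cells, 2,000 per well in medium with 10% dialyzed FBS.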

[9] = qHTS assay to test for compound auto fluorescence at 535 nm (green) in HEK293 cells (AID 720680)
[10] = qHTS assay to test for compound auto fluorescence at 460 nm (blue) in HEK293 cell free culture (AID 720681)
Procedure, shortened: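 Test compounds were pinned into cell-free culture medium (DMEM with 10% FBS) and fluorescence was read directly at Ex/Em 405/460 nm. Signals were expressed as fluorescence equivalents of triamterene, with DMSO vehicle as control.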

[11] = qHTS assay to test for compound auto fluorescence at 535 nm (green) in HEK293 cell free culture (AID 720682)
Procedure, shortened: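 Read-out: 485/535 nm fluorescence intensity, calibrated against fluorescein. Medium only (DMEM + 10% FBS, no cells); test compound or DMSO vehicle added by pintool before plate reading.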

[12] = qHTS assay to test for compound auto fluorescence at 590 nm (red) in HEK293 cell free culture (AID 720683)
Procedure, shortened: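 Tox21 10K library compounds were pinned into cell-free DMEM with 10% FBS and fluorescence was read at excitation 540 nm. Activity is expressed as Rose Bengal sodium equivalency.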

[13] = qHTS assay to test for compound auto fluorescence at 590 nm (red) in HepG2 cell free culture (AID 720684)
Procedure, shortened: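 Readout: intrinsic compound fluorescence at 590 nm emission after 540 nm excitation, scaled to Rose Bengal sodium. Matrix was cell-free MEM with 10% FBS; DMSO vehicle wells served as control.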

[14] = qHTS assay to test for compound auto fluorescence at 460 nm (blue) in HepG2 cell free culture (AID 720685)
Procedure, shortened: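 Cell-free plates of MEM plus 10% FBS received 23 nL compound or DMSO vehicle; blue-channel (405/460 nm) intensity scored against triamterene as reference fluorophore.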

[15] = qHTS assay to test for compound auto fluorescence at 535 nm (green) in HepG2 cell free culture (AID 720686)
[16] = qHTS assay to test for compound auto fluorescence at 460 nm (blue) in HepG2 cells (AID 720687)
Procedure, shortened: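 Cells (2,000/well in MEM with 10% FBS) attached overnight at 37 C, then were exposed to compound or DMSO for 1 hr at 37 C, 5% CO2. Fluorescence read at Ex/Em 405/460 nm, expressed as triamterene-equivalent signal.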

[17] = target: Glucocorticoid receptor (Homo sapiens) (UniProt P04150); assay: qHTS assay to identify small molecule antagonists of the glucocorticoid receptor (GR) signaling pathway (AID 720692; active = well fitted inhibition curve with a large enough effect in the signal ratio in the repeat runs, not every such curve was filed as active; the % refers to the signal ratio)
Chain of Glucocorticoid receptor (Homo sapiens) (P04150 whole entry, looked up): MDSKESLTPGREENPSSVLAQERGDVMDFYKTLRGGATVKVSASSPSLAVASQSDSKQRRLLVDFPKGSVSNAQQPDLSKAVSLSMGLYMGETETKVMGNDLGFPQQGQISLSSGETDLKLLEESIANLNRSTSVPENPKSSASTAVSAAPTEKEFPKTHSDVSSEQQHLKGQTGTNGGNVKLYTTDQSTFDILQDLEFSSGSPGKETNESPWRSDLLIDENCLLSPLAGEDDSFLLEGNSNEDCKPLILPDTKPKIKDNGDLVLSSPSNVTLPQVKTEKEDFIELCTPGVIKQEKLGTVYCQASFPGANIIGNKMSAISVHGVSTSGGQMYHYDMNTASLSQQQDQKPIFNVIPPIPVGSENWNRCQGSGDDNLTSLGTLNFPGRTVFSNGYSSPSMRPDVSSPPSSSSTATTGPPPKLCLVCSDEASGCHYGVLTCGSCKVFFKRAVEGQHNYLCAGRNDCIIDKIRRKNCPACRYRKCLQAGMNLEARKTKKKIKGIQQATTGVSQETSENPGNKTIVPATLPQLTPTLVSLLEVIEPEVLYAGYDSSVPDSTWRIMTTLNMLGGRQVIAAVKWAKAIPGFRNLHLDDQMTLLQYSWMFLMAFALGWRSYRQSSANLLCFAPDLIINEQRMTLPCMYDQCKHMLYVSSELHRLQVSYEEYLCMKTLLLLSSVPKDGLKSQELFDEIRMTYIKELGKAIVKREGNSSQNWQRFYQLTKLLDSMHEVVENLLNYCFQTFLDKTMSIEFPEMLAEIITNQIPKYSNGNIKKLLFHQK
Procedure, shortened: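 GRE-bla HeLa line, dex-stimulated (5 nM final). Compound exposure 18 h, 37 C. Beta-lactamase FRET read after 2 h RT substrate.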

[18] = qHTS assay to identify small molecule antagonists of the glucocorticoid receptor (GR) signaling pathway - cell viability counter screen (AID 720693); also: nearly all actives have a fitted effect of over 55% in size
[19] = qHTS assay for identifying genotoxic compounds that show differential cytotoxicity against isogenic chicken DT40 cell lines with known DNA damage response pathways - wild type cell line (AID 743012); also: nearly all actives have a fitted effect of over 60% in size
Procedure, shortened: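 300 wt DT40 cells/well; cpd (DMSO) pintool-transferred after ~0.5 h at 37 C/5% CO2; 40 h incubation; CellTiter-Glo added, 30 min RT; luminescence read.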

[20] = qHTS assay for identifying genotoxic compounds that show differential cytotoxicity against isogenic chicken DT40 cell lines with known DNA damage response pathways - Rad54/Ku70 mutant cell line (AID 743015); also: nearly all actives have a fitted effect of over 60% in size
[21] = qHTS assay to identify small molecule antagonists of the androgen receptor (AR) signaling pathway - cell viability counter screen (AID 743033; also: nearly all actives have a fitted effect of over 45% in size)
[22] = qHTS assay to identify small molecule antagonists of the androgen receptor (AR) signaling pathway using the MDA cell line - cell viability counter screen (AID 743041; also: nearly all actives have a fitted effect of over 45% in size)
Procedure, shortened: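 qHTS viability read-out; MDA-kb2 AR-luc; R1881-stimulated; 16 h exposure at 37C, 0% CO2; CellTiter-Fluor, 30 min; fluorescence intensity.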

[23] = qHTS assay to identify small molecule antagonists of the thyroid receptor (TR) signaling pathway - cell viability counter screen (AID 743064); also: nearly all actives have a fitted effect of over 50% in size
Procedure, shortened: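 GH3.TRE-Luc rat pituitary cells carrying a TRE-luciferase reporter were treated with compound plus 1 nM T3 (final) for 23.5 h at 37 °C. Viability was then read in the same wells by CellTiter-Fluor fluorescence after a further 30 min.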

[24] = qHTS assay to identify small molecule antagonists of the thyroid receptor (TR) signaling pathway (AID 743065); also: series mostly up to about 70 µM; nearly all actives have a fitted effect of over 55% in size
Procedure, shortened: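 GH3.TRE-Luc rat pituitary cells carrying two TR response elements driving luciferase were plated for 4 h, given compound plus 1 nM T3 (final), and incubated 23.5 h at 37 C. ONE-Glo luminescence measured reporter inhibition; CellTiter-Fluor fluorescence tracked cytotoxicity.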

[25] = test system: thyroid hormone receptor (rat, GH3 cells); assay: qHTS assay to identify small molecule agonists of the thyroid receptor (TR) signaling pathway (AID 743066; calls by dose curve)
[26] = qHTS assay to identify small molecule antagonists of the estrogen receptor alpha (ER-alpha) signaling pathway - cell viability counter screen (AID 743074; calls by dose curve;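 also: HEK293 cells carrying ER-alpha-UAS-bla reporter stimulated with 17beta-estradiol; nearly all actives have a fitted effect of over 45% in size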)
[27] = qHTS assay to identify small molecule antagonists of the estrogen receptor alpha (ER-alpha) signaling pathway using the BG1 cell line - cell viability counter screen (AID 743081);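 also: compound given together with 17beta-estradiol as the ER stimulus; series mostly up to about 70 µM; nearly all actives have a fitted effect of over 45% in size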
[28] = qHTS assay to identify small molecule that activate the aryl hydrocarbon receptor (AhR) signaling pathway - cell viability counter screen (AID 743086)
Procedure, shortened: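 HepG2-AhR-luc (HG2L7.5c1) cells, 4000/well, were preincubated 5 h at 37C, exposed to compound in qHTS format for 24 hr at 37C, then given CellTiter-Fluor for 30 min; viability was read as fluorescence in the reporter wells.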

[29] = qHTS assay to identify small molecule antagonists of the estrogen receptor alpha (ER-alpha) signaling pathway using the BG1 cell line in the presence of 0.1 nM 17-beta-estradiol - cell viability counter screen (AID 1259241); also: nearly all actives have a fitted effect of over 40% in size
Procedure, shortened: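 VM7Luc4E2 cells (endogenous ER-alpha, 4×ERE-luciferase), hormone-starved 5 days in charcoal-stripped FBS, were treated with compounds plus 0.1 nM 17beta-estradiol for 22 hr at 37C; viability read in same wells as CellTiter-Fluor live-cell protease fluorescence.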

[30] = qHTS assay to identify small molecule antagonists of the androgen receptor (AR) signaling pathway using the MDA cell line in the presence of 0.5 nM R1881 - cell viability counter screen (AID 1259242); also: nearly all actives have a fitted effect of over 45% in size
Procedure, shortened: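 Human breast carcinoma MDA-kb2 cells, cultured without CO2, receive compounds alongside 0.5 nM (final) R1881 agonist. After 16 hr at 37C, viability is taken as live-cell protease signal.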

Measured: Potency

O=S(=O)(O)c1cc(O)ccc1O
inactive: all assays above
